Consider 15 compounds from PubChem BioAssay.

Where “and” joins values, the source holds several entries; their conditions need not be identical. Equal values may be shown once. Results filed as inconclusive are left out. Calls of active or inactive are those of the source. Unless noted, the limit is not given here; nearly all actives have AC50 up to about 26 µM.

Experiment [1] can be described thus: viability loss in pontine glioma line – cell-based, SU-DIPG-XVII, MIPE5.0, CellTiter-Glo, qHTS, dose response (AID 1347060).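 As to AC50: cells exposed to compound for 48 hours before viability readout.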 The conditions noted are these: CellTiter-Glo ATP luminescence.
A short description of experiment [2]: viability loss in pontine glioma line – cell-based, SU-DIPG-XIII, MIPE4.0, CellTiter-Glo, qHTS, dose response (AID 1347061; cut-off not given, nearly all actives have AC50 up to about 37 µM;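 also: cells exposed to compound for 48 hours before readout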). The note with it: CellTiter-Glo ATP luminescence.
Experiment [3] is described as follows: viability loss in pontine glioma line – cell-based, JHH-DIPG-1, MIPE4.0, CellTiter-Glo, qHTS, dose response (AID 1347062; cut-off not given, nearly all actives have AC50 up to about 27 µM;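 as to AC50: cells exposed to compound for two days before readout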). The note with it: JHH-DIPG-1 viability, CellTiter-Glo ATP luminescence. Background: ATP-based viability assays read luminescence as a measure of living cells.
The nature of experiment [4]: viability loss in pontine glioma line – cell-based, SU-DIPG-IV, MIPE4.0, CellTiter-Glo, qHTS, dose response (AID 1347063; cut-off not given, nearly all actives have AC50 up to about 30 µM;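 also: compound exposure lasted 48 hours before the viability readout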). The note with it: CellTiter-Glo ATP luminescence.
Experiment [5] can be described thus: viability loss in pontine glioma line – cell-based, SU-DIPG-XIII, MIPE5.0, CellTiter-Glo, qHTS, dose response (AID 1347064; cut-off not given, nearly all actives have AC50 up to about 23 µM;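 as to AC50: cells exposed to compound for 48 hours before the viability read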). The note with it: CellTiter-Glo ATP luminescence.
Experiment [6] in a line: viability loss in pontine glioma line – cell-based, SU-DIPG-XXV, MIPE5.0, CellTiter-Glo, qHTS, dose response (AID 1347065).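 Also: cells exposed to compound for 48 hours before ATP readout.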 The conditions noted are these: CellTiter-Glo ATP luminescence.
Experiment [7] can be described thus: growth inhibition of DIPG cells – cell-based, MIPE4.0 library, CellTiter-Glo luminescence, qHTS (AID 1347066; cut-off not given, nearly all actives have AC50 up to about 30 µM;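 also: cells exposed to compound for 48 hours before readout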). The conditions noted are these: SU-DIPG-VI viability, CellTiter-Glo ATP luminescence.
Experiment [8] in a line: JHH-DIPG-1 glioma cell viability, MIPE5.0 library, CellTiter-Glo luminescence, qHTS (AID 1347067).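 Also: cells exposed to compound for 48 hours before readout.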 The conditions noted are these: JHH-DIPG-1 glioma viability, CellTiter-Glo ATP luminescence.
A short description of experiment [9]: growth inhibition of DIPG cells – cell-based, MIPE5.0 library, qHTS (AID 1347068; cut-off not given, nearly all actives have IC50 up to about 30 µM;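 as to IC50: cells exposed to compound for 48 hours before viability readout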). The note with it: SU-DIPG-XXV viability. On the technique in general: In qHTS, concentration-response curves come from the screen itself.
A short description of experiment [10]: viability loss with induced miR-34 in A549 – imaging, A549 dox-inducible miR-34, nuclei and caspase counts, primary screen (AID 1347080;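 active = compounds whose cell count with miR-34 switched on is under 0.7 times the count with it off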). The note with it: A549 miR-34 inducible, Hoechst nuclei count, 48 h.
A short description of experiment [11]: compounds altering HSF1 focus formation in cells – imaging, Selleck Cancer Library (AID 1347162; in the data active = plate-normalised HSF1 focus index below about 0.46). The note with it: human cells, HSF1 nuclear foci imaging, at 10 µM; SSMD: measured here: HSF1 foci SSMD mean; cell count: measured here: cell number; plate-normalised HSF1 focus index: stronger effect = lower value.
The nature of experiment [12]: MELAS cybrid and Rieske KO viability enhancers – cell-based, MELAS cybrids, Rieske KO mouse fibroblasts, CellTiter-Glo, primary screen (AID 1508586;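 active = mean z-score across replicates of 1.96 or higher in either the MELAS or the Rieske mutant cell line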;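 also: z relative to plate mean and SD of compound and empty wells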). The note with it: low glucose.
Experiment [13] can be described thus: galactose survival enhancers in mitochondrial complex I cybrids – cell-based, galactose medium, ATP luminescence, primary screen (AID 1645843;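 active = z-score of at least 1.8 in each of two replicates, scored against plate mean and spread of sample wells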;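 also: positive z means more ATP and so rescue of galactose-driven cybrid death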). The conditions noted are these: complex I mutant cybrid cells, 72 h, stronger effect = higher value.
The mark [14] stands for this setting: stronger effect = lower value, cell number ratio, induced over uninduced.
Where [15] appears, read: measured here: relative caspase fold change +Dox/-Dox.
[16] abbreviates: measured here: total cells with miR-34 induction, stronger effect = lower value.
Where [17] appears, read: measured here: total cells without miR-34 induction.
[18] abbreviates: MELAS cybrid survival, CellTiter-Glo 48 h, stronger effect = higher value.
The mark [19] stands for this setting: Rieske KO mouse fibroblast survival, CellTiter-Glo 72 h.

Consider `Cc1cnc(Nc2ccc(CN3CCOCC3)cc2)nc1Nc1cccc(S(=O)(=O)NC(C)(C)C)c1`, for which the AC50 (in general, the concentration at which the activity in the assay is half-maximal) in experiment [1] is 4.17 µM (active); in [2], 10.5 µM (active); in experiment [3], 11.8 µM (active); in [4], 11.8 µM (active); in experiment [5], 3.32 µM (active); in experiment [6], 3.32 µM (active). The AC50 in experiment [7] is 8.33 µM (active); in experiment [8], 5.9 µM (active). In addition, in experiment [9], the IC50 (in general, the concentration that inhibits the measured activity by half) is 3.72 µM (active).

For the compound `CC(=O)OC[C@@H]1O[C@@H](n2ccc(=O)[nH]c2=O)[C@H](OC(C)=O)[C@@H]1OC(C)=O`, the outcome in [1], in experiment [2], in [3], in experiment [4], in experiment [5] and in experiment [6] was inactive. Besides, the result in [7], in [8] and in experiment [9] was inactive.

Take `CCC(=O)O[C@]1(C(=O)CO)CC[C@H]2[C@@H]3CCC4=CC(=O)CC[C@]4(C)[C@H]3CC[C@@]21C`: the compound was classed as inactive in experiment [1], in [2], in [3], in experiment [4], in experiment [5] and in experiment [6]. In addition, the result in experiment [7], in experiment [8] and in experiment [9] was inactive.

On to `C=C(C)[C@@H]1CC[C@]2(C)CC[C@]3(C)[C@H](CC[C@@H]4[C@@]5(C)CC[C@H](O)C(C)(C)[C@@H]5CC[C@]43C)[C@@H]12`, for which the outcome in experiment [1], in experiment [2], in experiment [3], in experiment [4], in [5] and in experiment [6] was inactive. Also, the result in experiment [7], in experiment [8] and in experiment [9] was inactive.

As to `CN1CCN(Cc2ccc(NC(=O)Nc3ccc(Oc4cc(NC(=O)C5CC5)ncn4)cc3)cc2C(F)(F)F)CC1`, the AC50 in [1] is 0.468 µM (active); in experiment [2], 5.9 µM (active); in experiment [3], 0.118 µM (active); in [4], 0.235 µM (active); in [5] it was 0.525 µM (active); in experiment [6] it was 0.417 µM (active). Further, the AC50 in [7] is 2.96 µM (active); in [8] it was 0.372 µM (active). Moreover, the IC50 in experiment [9] is 0.417 µM (active).

Take `COc1cc2nc(N3CCCN(C)CC3)nc(NC3CCN(Cc4ccccc4)CC3)c2cc1OC`: the AC50 in experiment [1] was 10.5 µM (active); in experiment [2], 26.4 µM (active); in experiment [3], 7.43 µM (active); in experiment [4], 10.5 µM (active); in [5] it was 13.2 µM (active); in [6] it was 10.5 µM (active). In addition, the AC50 in [7] is 9.35 µM (active); in [8] it was 13.2 µM (active). Also, the IC50 in [9] is 11.8 µM (active). Also, the fold change in [10] (setting [14]) was 0.884 (inactive) and 1.04 (inactive) and 1.01 (inactive); in [10] (setting [15]), 1.51 and 1.3 and 0.404. Also, the cell count in experiment [10] (setting [16]) was 672 and 5080 and 2320; in experiment [10] (setting [17]), 760 and 4890 and 2300; in [11] it was 6820. In addition, the SSMD in experiment [11] is 1.64. Also, the plate-normalised HSF1 focus index in [11] was 1.1 (inactive). Moreover, the values for the z-score in experiment [12] (setting [18]), in experiment [12] (setting [19]) and in experiment [13] were -0.436 (inactive), -1.67 and -1.38 (inactive), respectively.

With `COc1cc(O)c2c(c1)C1OC1C[C@H](O)[C@H](O)C(=O)/C=C\C[C@H](C)OC2=O` (some centres undefined), the AC50 in experiment [1] was 0.661 µM (active); in experiment [2], 0.662 µM (active); in experiment [3], 5.9 µM (active); in experiment [4] it was 4.18 µM (active); in experiment [5] it was 0.661 µM (active); in experiment [6] it was 0.934 µM (active). Besides, the AC50 is 13.2 µM (active) in [7] and 4.17 µM (active) in experiment [8]. Further, in experiment [9], the IC50 was 18.6 µM (active).

On to `COC(=O)C[C@](O)(CCCC(C)(C)O)C(=O)O[C@@H]1C(OC)=CC23CCCN2CCc2cc4c(cc2[C@H]13)OCO4` (some centres undefined), for which the AC50 was 0.0661 µM (active) in experiment [1], 0.118 µM (active) in experiment [5], 0.0934 µM (active) in experiment [6] and 0.332 µM (active) in [8]. For the same compound, the compound was called inactive in experiment [2], in [3], in experiment [4], in [7] and in experiment [9].

In the case of `COc1cccc2c(NCc3ccccc3)nc(-n3c(N)nc4ccccc43)nc12`, the AC50 was 3.72 µM (active) in experiment [1]; 9.35 µM (active) in experiment [3]; 3.32 µM (active) in experiment [4]; 3.32 µM (active) in [5]; 2.63 µM (active) in [6]; 2.64 µM (active) in experiment [7]. The AC50 in experiment [8] is 2.95 µM (active). Further, in experiment [2], the outcome was inactive. Also, in [9], the 50% inhibitory concentration (IC50) is 2.95 µM (active).

For the compound `C[C@@]12O[C@@H](C[C@]1(O)CO)n1c3ccccc3c3c4c(c5c6ccccc6n2c5c31)CNC4=O`, the AC50 in [1] is 2.95 µM (active); in experiment [2], 4.69 µM (active); in experiment [3] it was 2.96 µM (active); in experiment [4], 8.33 µM (active); in experiment [5] it was 1.32 µM (active); in experiment [6], 0.186 µM (active). The AC50 in experiment [7] was 8.33 µM (active); in [8], 1.86 µM (active). Moreover, the IC50 in experiment [9] was 2.63 µM (active).

As to `COc1cc2nc(-c3ccc(N4CCN(C)CC4)cc3)nc(NCCN3CCOCC3)c2cc1OC`, the half-maximal activity concentration (AC50) in experiment [1] was 14.8 µM (active); in experiment [2], 0.332 µM (active); in experiment [3], 0.332 µM (active); in experiment [4] it was 0.132 µM (active); in [5], 9.34 µM (active); in experiment [6], 8.33 µM (active). Further, the results for the AC50 in experiment [7] and in experiment [8] were 0.118 µM (active) and 16.6 µM (active), respectively. Besides, the compound was called inactive in experiment [9].

Take `COc1cccc2nc(-c3cccs3)nc(NN3C(=O)C=C(C)C3=O)c12`: the AC50 in [1] is 0.833 µM (active); in experiment [2] it was 10.5 µM (active); in [3] it was 16.6 µM (active); in [4], 0.296 µM (active); in [5], 2.09 µM (active); in experiment [6], 1.66 µM (active). The AC50 in experiment [7] was 3.72 µM (active); in [8], 2.35 µM (active). In addition, in experiment [9], the IC50 is 7.42 µM (active).

For the compound `O=C(NCCS(=O)(=O)c1ccc(C(F)(F)F)cn1)c1ccc(Cl)cc1`, the outcome in [1], in [2], in experiment [3], in experiment [4], in experiment [5] and in experiment [6] was inactive. For the same compound, the outcome in [7], in experiment [8] and in experiment [9] was inactive. Besides, the fold change in [10] (setting [14]) was 0.87 (inactive); in [10] (setting [15]) it was 0.351. Further, the figures for the cell count in [10] (setting [16]), in [10] (setting [17]) and in experiment [11] were 7940, 9120 and 7080, respectively. The SSMD in experiment [11] turned out to be 3.34. In experiment [11], the plate-normalised HSF1 focus index was 1.2 (inactive). Also, the z-score was -0.369 (inactive) in experiment [12] (setting [18]) and 0.00298 in experiment [12] (setting [19]).

As for `COc1cc2c(Oc3ccc(-c4cnc(Nc5ccc(F)cc5)n(C)c4=O)cc3F)ccnc2cc1OCCCN1CCOCC1`, the AC50 is 3.32 µM (active) in experiment [1]; 14.8 µM (active) in [2]; 18.7 µM (active) in experiment [3]; 16.6 µM (active) in experiment [4]; 3.72 µM (active) in [5]; 2.09 µM (active) in [6]. The values for the AC50 in experiment [7] and in experiment [8] were 9.35 µM (active) and 9.34 µM (active), respectively. For the same compound, the IC50 in [9] was 6.61 µM (active).

In the case of `COc1ccc(S(=O)(=O)Nc2cc(-c3c(O)ccc4ccccc34)c(O)c3ccccc23)cc1`, the AC50 is 0.105 µM (active) in experiment [1]; 13.2 µM (active) in experiment [2]; 18.7 µM (active) in experiment [3]; 7.43 µM (active) in [4]; 3.32 µM (active) in experiment [5]; 2.35 µM (active) in experiment [6]. Moreover, the AC50 in [7] is 4.69 µM (active); in [8] it was 2.95 µM (active). In [9], the result was inactive.
